Measurements published in PubChem BioAssay.
The source made the active and inactive calls.

Legend:
[1] = molecular target: Albumin (Bos taurus) (UniProt P02769); experiment: compounds binding labelled BSA control protein – biochemical, small-molecule microarray, Alexa647 label, 635/667 nm fluorescence, artefact control for SMM control protein annotation, profiling panel (AID 1118); settings: BSA-A647 binding, fluorescence 635 nm, higher = more signal;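 also: score merges 667 nm emission intensity and signal-to-noise per printed compound spot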
[2] = probe aXIP binding to arrayed compounds – biochemical, NeuroSMM set, 635/667 nm fluorescence, primary screen (AID 1119); settings: small-molecule microarray, higher = more signal, called active from +8 up or from −8 down;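 also: probe is the protein aXip251-270 applied at 1 µg/mL to compound-printed slides; binding of probe to printed compounds measured as 667 nm fluorescence plus signal to noise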
[3] = probe aNOTCH3 binding on compound microarray – biochemical, small-molecule microarray, 635/667 nm fluorescence, primary screen (AID 1120); settings: higher = more signal;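 also: probe is a biotin-tagged antibody raised against NOTCH3 rather than NOTCH3 protein; score merges spot fluorescence near 667 nm with spot signal to noise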
[4] = probe aNOTCH2 binding on compound microarray – biochemical, small-molecule microarray, 635/667 nm fluorescence, primary screen (AID 1121); settings: higher = more signal;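 also: score merges feature fluorescence read at 667 nm with its signal to noise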
[5] = molecular target: Carbonic anhydrase 2 (Homo sapiens) (UniProt P00918); experiment: compounds binding carbonic anhydrase 2 – biochemical, small-molecule microarray, Alexa647-labelled CAII, profiling panel (AID 1122); settings: CAII-A647 binding fluorescence, higher = more signal
[6] = COS7 lysate on small-molecule microarray, probe aHis, 635 nm (AID 1123); settings: COS7 cell lysate, fluorescence, higher = more signal;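 also: z-score combines 667nm fluorescence intensity with signal-to-noise per printed compound spot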
[7] = probe aLAP1 signal on lysate-treated microarray – cell lysate, small-molecule microarray, COS7 lysate, primary screen (AID 1124); settings: probe aLAP1, fluorescence, higher = more signal;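 also: lysate comes from COS7 cells expressing LAP1 and is applied at 0.3 µg/mL; score merges spot fluorescence near 667 nm with signal-to-noise over triplicate slides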
[8] = test system: Sam68 (KHDRBS1); experiment: compounds binding KHDRBS1 protein – biochemical, small-molecule microarray, 635 nm fluorescence, primary screen (AID 1125); settings: higher = more signal;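 also: score merges 667 nm channel intensity with signal to noise over triplicate slides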
[9] = test system: Chordin-like protein 2 (CHRDL2); experiment: compounds binding chordin-like 2 – biochemical, small-molecule microarray, 635 nm fluorescence, primary screen (AID 1126); settings: fluorescence 635 nm, higher = more signal;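 also: printed compound slides probed with Chrdl2 protein at 4 µg/mL for 1 h at 4 C; score merges 667 nm emission intensity with signal to noise over three replicate slides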
[10] = molecular target: Concanavalin-A (Canavalia ensiformis) (UniProt P02866); experiment: compounds binding concanavalin A lectin – biochemical, small-molecule microarray, Alexa647 label, 635 nm, artefact control for SMM control protein annotation, primary screen (AID 1127); settings: ConA-A647 binding fluorescence, higher = more signal;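 also: z combines 667 nm emission intensity with signal-to-noise across three replicate slides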
[11] = compounds binding Alexa647 anti-His antibody – biochemical, small-molecule microarray, 635 nm fluorescence, artefact control for SMM control protein annotation, primary screen (AID 1128); settings: higher = more signal;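 also: score merges feature fluorescence with signal-to-noise for each printed compound spot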
[12] = test system: Human papillomavirus type 1a E7 protein (residues 1-88); experiment: HPV1a E7 small-molecule binders, primary screen, biochemical, small-molecule microarray, residues 1-88, 635 nm (AID 1129); settings: small-molecule microarray binding, fluorescence 635 nm; higher = more signal
[13] = molecular target: Focal adhesion kinase 1 (Homo sapiens) (UniProt Q05397); experiment: PTK2 protein binding on printed compound slides – biochemical, small-molecule microarray, 635/667 nm fluorescence, BSA, DTT, primary screen (AID 1130); settings: 635 nm fluorescence, higher = more signal;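 also: composite of spot emission at 667 nm and signal to noise over triplicate slides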
[14] = test system: Fibrinogen (Alexa647-labelled); experiment: Alexa647-fibrinogen binding to printed small molecules – biochemical, small-molecule microarray, 635/667 nm fluorescence, artefact control for SMM control-protein annotation, profiling panel (AID 1131); settings: fibrinogen-A647 binding fluorescence, higher = more signal;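 also: z-score merges 667 nm fluorescence with per-spot signal-to-noise over triplicate slides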
[15] = molecular target: Follistatin (Homo sapiens) (UniProt P19883); experiment: FST protein binding to printed compounds – biochemical, small-molecule microarray, 635/667 nm fluorescence, primary screen (AID 1132); settings: 635 nm fluorescence, higher = more signal
[16] = molecular target: Fibroblast growth factor 2 (Homo sapiens) (UniProt P09038); experiment: basic fibroblast growth factor binding to printed compounds – biochemical, small-molecule microarray, 635/667 nm fluorescence, primary screen (AID 1133); settings: FGF2, fluorescence 635/667, higher = more signal
[17] = JC-1 mitochondrial potential readout, lung cancer cells – cell-based, A549, JC-1 fluorescence, basal, 24 h, 100 nL, profiling panel (AID 1138); settings: higher = more signal;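 also: A549 lung adenocarcinoma cells under basal conditions with no added stimulus; test concentration not given here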
[18] = test system: Lefty1; experiment: Lefty1 protein binding to printed compounds – biochemical, small-molecule microarray, 635/667 nm fluorescence, primary screen (AID 1139); settings: fluorescence 635/667, higher = more signal
[19] = test system: wheat germ agglutinin (Triticum aestivum), Alexa647-labelled; experiment: Alexa647-WGA lectin binding to printed small molecules – biochemical, small-molecule microarray, 635/667 nm fluorescence, artefact control for SMM control-protein annotation, profiling panel (AID 1140); settings: WGA-A647 binding, 635 nm fluorescence, higher = more signal;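 also: score merges 667 nm feature emission with signal to noise over triplicate slides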
[20] = molecular target: Luciferin 4-monooxygenase (Photinus pyralis) (UniProt P08659); experiment: inhibition of purified Photinus pyralis luciferase – biochemical, luminescence, purified enzyme, 2006 set, primary screen (AID 1141); settings: purified firefly luciferase, SteadyGlo luminescence, 30 min; higher = more signal, called active from +8 up or from −8 down;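 also: cell-free assay with purified firefly luciferase at 100 ng per well in PBS; test concentration not given here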
Sequence of Luciferin 4-monooxygenase (Photinus pyralis) (P08659 whole entry, looked up): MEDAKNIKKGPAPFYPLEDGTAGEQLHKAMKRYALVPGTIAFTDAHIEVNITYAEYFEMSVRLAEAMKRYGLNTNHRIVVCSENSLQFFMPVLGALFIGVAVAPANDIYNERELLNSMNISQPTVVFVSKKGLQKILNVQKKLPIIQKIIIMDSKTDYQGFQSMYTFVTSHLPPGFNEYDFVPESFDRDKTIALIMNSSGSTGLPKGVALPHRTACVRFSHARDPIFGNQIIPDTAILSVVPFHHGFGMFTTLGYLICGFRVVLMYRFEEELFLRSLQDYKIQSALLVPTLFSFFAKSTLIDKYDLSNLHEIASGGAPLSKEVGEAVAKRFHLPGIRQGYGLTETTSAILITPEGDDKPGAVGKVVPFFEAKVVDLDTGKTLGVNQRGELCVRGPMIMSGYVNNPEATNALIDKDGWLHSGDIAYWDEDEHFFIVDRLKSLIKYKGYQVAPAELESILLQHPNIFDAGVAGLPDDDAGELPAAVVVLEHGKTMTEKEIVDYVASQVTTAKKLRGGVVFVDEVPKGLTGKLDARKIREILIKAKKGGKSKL

Sequence of Albumin (Bos taurus) (P02769 whole entry, looked up): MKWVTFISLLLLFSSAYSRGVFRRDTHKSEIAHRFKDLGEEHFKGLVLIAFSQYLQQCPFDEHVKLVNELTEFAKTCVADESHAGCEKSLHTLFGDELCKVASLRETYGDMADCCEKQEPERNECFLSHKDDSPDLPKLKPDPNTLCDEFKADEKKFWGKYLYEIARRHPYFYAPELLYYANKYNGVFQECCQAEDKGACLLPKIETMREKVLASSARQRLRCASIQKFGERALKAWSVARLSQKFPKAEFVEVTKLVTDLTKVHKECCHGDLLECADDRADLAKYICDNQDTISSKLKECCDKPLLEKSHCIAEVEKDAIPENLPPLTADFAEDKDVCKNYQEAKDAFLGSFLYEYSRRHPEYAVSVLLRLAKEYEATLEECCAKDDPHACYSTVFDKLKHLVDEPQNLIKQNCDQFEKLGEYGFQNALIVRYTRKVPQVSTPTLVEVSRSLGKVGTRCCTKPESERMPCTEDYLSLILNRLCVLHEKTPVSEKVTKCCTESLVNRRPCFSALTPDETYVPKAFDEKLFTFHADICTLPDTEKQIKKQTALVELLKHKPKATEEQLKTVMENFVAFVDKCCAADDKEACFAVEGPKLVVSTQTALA
Sequence of Concanavalin-A (Canavalia ensiformis) (P02866 whole entry, looked up): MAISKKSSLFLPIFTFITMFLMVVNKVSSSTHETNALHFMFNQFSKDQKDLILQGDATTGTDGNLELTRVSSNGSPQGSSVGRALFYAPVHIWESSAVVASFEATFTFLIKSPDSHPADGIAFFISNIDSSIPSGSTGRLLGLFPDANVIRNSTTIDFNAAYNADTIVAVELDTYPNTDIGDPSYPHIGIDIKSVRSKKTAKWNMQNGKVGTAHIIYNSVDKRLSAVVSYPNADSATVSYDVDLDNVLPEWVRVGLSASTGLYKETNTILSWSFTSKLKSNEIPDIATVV
Sequence of Focal adhesion kinase 1 (Homo sapiens) (Q05397 whole entry, looked up): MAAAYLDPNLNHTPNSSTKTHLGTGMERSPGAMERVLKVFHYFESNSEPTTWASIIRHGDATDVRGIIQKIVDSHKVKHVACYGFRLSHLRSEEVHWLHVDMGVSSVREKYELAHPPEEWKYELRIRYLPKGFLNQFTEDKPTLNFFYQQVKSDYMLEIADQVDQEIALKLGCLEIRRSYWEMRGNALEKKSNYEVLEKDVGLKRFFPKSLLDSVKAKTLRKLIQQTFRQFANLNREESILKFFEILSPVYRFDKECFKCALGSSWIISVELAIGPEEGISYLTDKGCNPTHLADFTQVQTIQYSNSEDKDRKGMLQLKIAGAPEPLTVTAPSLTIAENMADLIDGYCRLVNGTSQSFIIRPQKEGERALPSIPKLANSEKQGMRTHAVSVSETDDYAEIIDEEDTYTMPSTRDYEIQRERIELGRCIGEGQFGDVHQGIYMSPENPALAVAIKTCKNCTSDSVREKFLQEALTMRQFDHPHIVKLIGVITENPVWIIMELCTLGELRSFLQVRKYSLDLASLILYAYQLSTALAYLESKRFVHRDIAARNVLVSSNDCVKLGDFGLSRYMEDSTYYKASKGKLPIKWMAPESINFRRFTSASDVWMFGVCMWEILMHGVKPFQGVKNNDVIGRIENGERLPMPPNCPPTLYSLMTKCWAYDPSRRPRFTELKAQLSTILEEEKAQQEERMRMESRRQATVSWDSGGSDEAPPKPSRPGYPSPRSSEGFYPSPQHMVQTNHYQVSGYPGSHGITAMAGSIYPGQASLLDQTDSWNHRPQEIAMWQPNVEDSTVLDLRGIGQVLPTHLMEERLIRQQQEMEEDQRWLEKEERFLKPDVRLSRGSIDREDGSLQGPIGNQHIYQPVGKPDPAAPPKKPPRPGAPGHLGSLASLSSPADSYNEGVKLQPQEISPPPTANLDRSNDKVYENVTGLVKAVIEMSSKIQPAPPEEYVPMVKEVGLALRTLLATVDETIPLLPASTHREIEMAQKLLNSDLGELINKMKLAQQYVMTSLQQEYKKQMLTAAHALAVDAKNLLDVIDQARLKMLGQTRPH
Sequence of Follistatin (Homo sapiens) (P19883 whole entry, looked up): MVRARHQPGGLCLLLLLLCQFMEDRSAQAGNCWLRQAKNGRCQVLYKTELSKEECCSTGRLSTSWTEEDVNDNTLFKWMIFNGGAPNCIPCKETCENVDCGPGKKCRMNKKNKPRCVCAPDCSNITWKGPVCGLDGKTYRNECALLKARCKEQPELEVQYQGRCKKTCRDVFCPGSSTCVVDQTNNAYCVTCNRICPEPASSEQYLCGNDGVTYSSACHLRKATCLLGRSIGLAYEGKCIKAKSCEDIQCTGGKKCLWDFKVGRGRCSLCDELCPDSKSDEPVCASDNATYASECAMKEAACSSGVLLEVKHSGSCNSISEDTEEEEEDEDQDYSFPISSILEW
Sequence of Fibroblast growth factor 2 (Homo sapiens) (P09038 whole entry, looked up): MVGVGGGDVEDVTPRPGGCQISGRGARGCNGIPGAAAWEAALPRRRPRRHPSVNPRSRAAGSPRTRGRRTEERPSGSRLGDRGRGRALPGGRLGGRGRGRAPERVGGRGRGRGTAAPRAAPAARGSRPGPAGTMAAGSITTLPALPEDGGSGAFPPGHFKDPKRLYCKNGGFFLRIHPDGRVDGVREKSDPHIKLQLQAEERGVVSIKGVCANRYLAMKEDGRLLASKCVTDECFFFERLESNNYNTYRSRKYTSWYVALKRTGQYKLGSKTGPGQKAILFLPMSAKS

Compound	composite z-score [1]	composite Z-score [2]	composite z-score [3]	composite z-score [4]	composite z-score [5]	composite z-score [6]	composite z-score [7]	composite z-score [8]	composite z-score [9]	composite z-score [10]	composite z-score [11]	composite z-score [12]	composite z-score [13]	composite z-score [14]	composite z-score [15]	composite z-score [16]	z-score [17]	composite z-score [18]	composite z-score [19]	z-score [20]
CCOC(=O)C1=CC[C@@H](c2ccc(OC)cc2)N(S(=O)(=O)c2ccc(C)cc2)[C@H]1c1ccc(C)cc1	0.446	0.477 (inactive)	0.0203	-0.084	0.222	1.99	0.423	1.34	-0.554	0.669	1.23	1.18	0.389	0.844	0.633	-0.0931	3.2	0.333	0.803	1.1 (inactive)
O=C1c2ccccc2[C@@]2(Cc3ccccc3N(Cc3ccccc3)C2=O)[C@H](c2ccc(CO)cc2)N1Cc1ccccc1Cl	0.705	0.0507 (inactive)	-0.279	-0.171	-0.391	-0.222	0.147	-0.633	-0.688	-0.709	-0.743	-1.14	-0.0858	-1.2	-0.465	-0.395	-0.00887	-0.0772	-0.45	1.3 (inactive)
COC(=O)C(CC#Cc1ccc2c(c1)[C@]1(C(=O)N2)[C@H](c2ccccc2OCCO)N2[C@H](c3ccccc3)[C@H](c3ccccc3)OC(=O)[C@H]2[C@@H]1C(=O)N1CCc2cc(OC)c(OC)cc2C1)C(=O)OC	0.185	0.0296 (inactive)	0.172	-0.14	0.661	1.19	0.653	1.29	0.618	0.914	1.3	1.21	0.317	0.601	1.32	0.667	-0.668	0.896	0.28	-0.242 (inactive)
COc1ccc([Si](C)(C)[C@@H]2[C@@H](CC(=O)N3CCC[C@H]3CO)O[C@]3(C(=O)N(Cc4cccc(N5CCCCC5=O)c4)c4ccccc43)[C@H]2C)cc1	-0.101	1.39 (inactive)	-0.0098	-0.127	0.583	1.97	0.433	1.07	0.781	1.11	2.54	1.03	0.0576	0.641	0.767	0.473	0.218	1.23	0.307	-1.86 (inactive)
COC(=O)[C@@]1(Cc2ccc(F)cc2)[C@H]2c3cc(C(=O)N(C)C)n(C)c3C[C@H]2CN1C(=O)c1ccccc1	0.637	0.343 (inactive)	0.224	0.352	0.777	1.37	0.33	-0.333	-0.401	0.768	2.58	0.372	0.154	-0.0862	-0.524	0.263	0.239	-0.795	0.229	0.053 (inactive)
O=C(NCc1ccccc1)[C@@H]1c2ccccc2C(=O)N(Cc2ccc(OC(F)(F)F)cc2)[C@H]1c1ccc(CO)cc1	0.0192	2.41 (inactive)	-0.155	-0.11	0.694	2.29	0.633	0.258	-0.431	-0.278	2.71	0.277	0.442	-0.222	0.616	0.0415	2.79	-0.9	-0.416	-0.828 (inactive)
COc1ccc(C(=O)Nc2ccc(CN3C(=O)[C@@]4(O[C@@H](CCn5cc(CCO)nn5)[C@H]([Si](C)(C)c5ccc(OC)cc5)[C@H]4C)c4ccccc43)cc2)cc1	0.264	0.32 (inactive)	0.0276	-0.0895	0.348	0.822	0.116	1.32	0.919	1.09	1.17	1.17	0.749	0.874	1.35	1.21	-0.326	1.1	0.522	-0.162 (inactive)
C=CCN1C(=O)[C@]2(O[C@H](CCn3cc([C@H](O)c4ccccc4)nn3)[C@@H]([Si](C)(C)c3ccc(OC)cc3)[C@@H]2C)c2cc(NC(=O)c3ccc(OC)cc3)ccc21	0.55	0.24 (inactive)	-0.0362	-0.135	0.015	1.02	-0.182	0.867	0.334	0.543	0.66	0.499	0.748	0.0903	1.23	0.307	0.997	0.794	0.422	-1.16 (inactive)
COc1ccc([Si](C)(C)[C@H]2[C@H](CC(=O)N3Cc4ccccc4C[C@H]3CO)O[C@@]3(C(=O)N(C)c4c(Br)cc(C)cc43)[C@@H]2C)cc1	0.238	0.298 (inactive)	0.0643	-0.164	0.0971	0.787	0.152	1.1	0.7	1.06	0.533	0.777	0.172	0.636	1.34	1.24	-0.224	1.58	0.655	-0.0165 (inactive)
CC(=O)c1ccc(C(O)C2C=CC3C(=O)N(c4ccccc4)C(=O)C3N2Nc2ccc(C(C)C)cc2)cc1 (stereo not given)	0.0031	-0.275 (inactive)	0.247	0.216	0.666	1.97	0.463	1.13	-0.185	1.13	0.779	1.23	0.329	0.939	1.13	1.1	0.678	-0.212	1.17	-1.41 (inactive)
N#Cc1ccc(C(O)C2C=CC3C(=O)NC(=O)C3N2Nc2ccc(Cl)cc2Cl)cc1 (stereo not given)	0.956	0.868 (inactive)	0.112	0.132	0.651	2.94	1.48	-0.0258	-0.581	0.489	0.299	0.534	0.352	0.732	-0.0644	-0.164	1.28	-0.781	1.08	0.293 (inactive)
